{"source": "PubChem BioAssay AID1347155", "about": "(National Center for Advancing Translational Sciences (NCATS), 2019)", "note": "Records with an inconclusive call do not appear. The source made the active and inactive calls. Calls come from the whole dose curve; as a rule, active = well fitted inhibition curve with a large enough effect; inconclusive = small, poorly fitted or top-dose-only effect; inactive = no such curve, though single readings can be large or run the other way."}
{"tested_on": "Zika virus NS2B-NS3 protease (linked)", "test": "Optimization screen NINDS Rhodamine qHTS for Zika virus inhibitors: Linked NS2B-NS3 protease assay", "details": "fluorogenic rhodamine substrate; series mostly up to 105 µM; activity change, negative = inhibition: at the top concentration", "from_the_text": "Avindra Nath, Ph.D., National Institute of Neurological Disorders and Stroke (NINDS), Bethesda, MD\nRadhakrishnan Padmanabhan, Ph.D., Georgetown University (GU), Washington D.C.\nZika Virus causes congenital defects, including microcephaly and is associated with Guillain-Barre syndrome, eningoencephalitis and myelitis in infected adult. […] Using a target-based approach, we hope to establish a screening paradigm to uncover novel, cell-active NS2B-NS3 protease (Zika Virus) specific inhibitors from NCATS' collection of small molecules using qHTS.\nFour assay panel was created to identify potential Zika Virus inhibitors. Namely, (1) GU unlinked NS2B-NS3 AMC tagged protease qHTS, (2) GU unlinked NS2B-NS3 Rhodamine tagged protease qHTS, (3) NINDS linked NS2B-NS3 AMC tagged protease qHTS, (4) NINDS linked NS2B-NS3 Rhodamine tagged protease qHTS. Active compounds were re-acquired and re-screened to confirm inhibition. Inhibitors were further screened against various confirmatory and counterscreens in dose response format.\nEarly Translation Branch (ETB)\nNational Center for Advancing Translational Sciences (NCATS), Rockville, MD\nNational Institute of Health (NIH), Bethesda, Maryland\nFor the linked assay, Nath lab (NINDS) provided the purified linked NS2B-NS3 protease which is consists of hydrophilic domain of NS2B linked to the NS3 protease domain by a flexible (-GGGGSGGGG-) linker. Control compound aprotinin is obtained from Thermo Scientific (#78432; Waltham, Massachusetts). Rhodamine110 substrate ([N-Cbz]-Nle-Lys-Arg-Arg-Rhod110-Arg-Arg-Lys-Nle-[N-Cbz]) was purchased from either Genscript or Bachem.\n1536-well Protease (Rhodamine110 Substrate) Assay:\nBriefly, 3 microL of enzyme (25 nM final concentration), in assay buffer (10 mM Tris-HCl pH 8.0 with 0.01% Tween 20) were dispensed into a 1,536-well solid-bottom black plate (Greiner Bio One, Monroe, NC). Twenty-three nL of compounds (final concentration range 7.28 nM to 114 microM) or control Aprotinin (final concentration range 3.47 nM to 114 microM) were transferred via Wako Pin-tool (Wako Automation, Richmond, VA). Samples were incubated (room temperature, protected from light) for 15 minutes followed by a 1 microL Rhodamine110 substrate addition (1.5 microM final concentration). Plates were then immediately read on a ViewLux High-throughput CCD imager (PerkinElmer, Waltham, MA) equipped with FITC fluorescence optics (480(20) nm excitation, 540(25) nm emission), then incubated (room temperature, protected from light) for 15 minutes (~15% conversion). The change in fluorescence intensity over the 15-minute reaction period was normalized against no-inhibitor and no-enzyme controls and the resulting percent inhibition data were fitted to a 4-parameter Hill equation. Aprotinin was used as intraplate control."}
{"smiles": "C[C@H]1O[C@@H](O[C@H]2[C@@H](O)C[C@H](O[C@H]3[C@@H](O)C[C@H](O[C@H]4CC[C@@]5(C)[C@H](CC[C@@H]6[C@@H]5CC[C@]5(C)[C@@H](C7=CC(=O)OC7)CC[C@]65O)C4)O[C@@H]3C)O[C@@H]2C)C[C@H](O)[C@@H]1O", "activity change, negative = inhibition": "29.8% [at 228 µM] (inactive)"}
{"smiles": "Cc1ccc2c(c1)[C@]13CCCC[C@@H]1[C@H](C2)N(C)CC3", "activity change, negative = inhibition": "-3.81% (inactive)"}
{"smiles": "C=CCN1CCC2(C)c3cc(O)ccc3CC1C2C", "note": "(stereo not given)", "activity change, negative = inhibition": "4.68% (inactive)"}
{"smiles": "CN1CC[C@@]23CCCCC2C1Cc1ccc(O)cc13", "note": "(stereo not given in full)", "activity change, negative = inhibition": "-6.91% (inactive)"}
{"smiles": "CO[C@H]1[C@@H](O)CC(OC2[C@@H](O)CC(OC3[C@@H](O)C[C@H](OC4CC[C@@]5(C)C(CCC6C5CC(O)[C@]5(C)[C@H](C7=CC(=O)OC7)CCC65O)C4)O[C@@H]3C)O[C@@H]2C)O[C@@H]1C", "note": "(stereo not given in full)", "activity change, negative = inhibition": "28.1% [at 228 µM] (inactive)"}
{"smiles": "C[C@@H]1O[C@@H](O[C@H]2C[C@@H](O)[C@]3(CO)C4C(CC[C@]3(O)C2)[C@@]2(O)CC[C@H](C3=CC(=O)OC3)[C@@]2(C)C[C@H]4O)[C@H](O)[C@H](O)[C@H]1O", "note": "(stereo not given in full)", "activity change, negative = inhibition": "0% (inactive)"}
{"smiles": "CC(C)=CCN1CC[C@@]2(C)c3cc(O)ccc3C[C@@H]1[C@@H]2C", "activity change, negative = inhibition": "-11.2% [at 228 µM] (inactive)"}
{"smiles": "CC(C)OC(=O)Nc1ccccc1", "activity change, negative = inhibition": "-10.4% [at 228 µM] (inactive)"}
{"smiles": "C=CCN1CC[C@]23CCCCC2[C@H]1Cc1ccc(O)cc13", "note": "(stereo not given in full)", "activity change, negative = inhibition": "-8.8% (inactive)"}
{"smiles": "C[C@H]1O[C@@H](O[C@H]2[C@@H](O)C[C@H](O[C@H]3[C@@H](O)C[C@H](O[C@H]4CC[C@]5(C)C6CC[C@]7(C)[C@@H](C8=CC(=O)OC8)CC[C@]7(O)C6CC[C@@H]5C4)O[C@@H]3C)O[C@@H]2C)C[C@H](O)[C@@H]1O", "note": "(stereo not given in full)", "activity change, negative = inhibition": "54.4% (inactive)"}
{"smiles": "C=CCN1CCC2(C)c3cc(O)ccc3C[C@H]1[C@H]2C", "activity change, negative = inhibition": "-10.8% (inactive)"}
{"smiles": "CC[C@H](C)[C@H]1O[C@]2(C=C[C@@H]1C)C[C@@H]1C[C@@H](C/C=C(\\C)[C@@H](O[C@H]3C[C@H](OC)[C@@H](O[C@H]4C[C@H](OC)[C@@H](O)[C@H](C)O4)[C@H](C)O3)[C@@H](C)/C=C/C=C3\\CO[C@@H]4[C@H](O)C(C)=C[C@@H](C(=O)O1)[C@]34O)O2", "activity change, negative = inhibition": "15.2% (inactive)"}
{"smiles": "CC1O[C@@H](O[C@@H]2C(O)C[C@H](O[C@@H]3C(O)C[C@@H](OC4CC[C@@]5(C)C6CC[C@]7(C)C(C8=CC(=O)OC8)CC[C@@]7(O)C6CC[C@@H]5C4)OC3C)OC2C)CC(O)[C@H]1O", "note": "(stereo not given in full)", "activity change, negative = inhibition": "5.19% (inactive)"}
{"smiles": "C[C@H]1O[C@@H](O[C@H]2[C@@H](O)C[C@@H](O[C@H]3[C@@H](O)C[C@H](O[C@H]4CC[C@@]5(C)[C@H](CC[C@@H]6[C@@H]5CC[C@]5(C)[C@@H](C7=CC(=O)OC7)CC[C@]65O)C4)O[C@@H]3C)O[C@@H]2C)C[C@H](O)[C@@H]1O", "activity change, negative = inhibition": "18% [at 228 µM] (inactive)"}
{"smiles": "C[C@@H]1[C@@H]2Cc3ccc(O)cc3[C@@]1(C)CCN2CC1CC1", "activity change, negative = inhibition": "-1.76% (inactive)"}
{"smiles": "C[C@@H]1[C@@H]2Cc3ccc(O)cc3[C@@]1(C)CCN2CCc1ccccc1", "activity change, negative = inhibition": "-4.89% [at 228 µM] (inactive)"}
{"smiles": "C[C@@H]1O[C@@H](O[C@H]2C[C@@H](O)[C@]3(CO)[C@H]4[C@H](O)C[C@]5(C)[C@@H](C6=CC(=O)OC6)CC[C@]5(O)[C@@H]4CC[C@]3(O)C2)[C@H](O)[C@H](O)[C@H]1O", "outcome": "inactive"}
{"smiles": "COC1C(O)C(C)O[C@@H](OC2CC[C@@]3(C)C4CC[C@]5(C)C(C6=CC(=O)OC6)CC[C@@]5(O)C4CC[C@@H]3C2)C1O", "note": "(stereo not given in full)", "activity change, negative = inhibition": "11.3% (inactive)"}
{"smiles": "CC1OC(O[C@H]2C[C@@H](O)[C@]3(CO)[C@H]4[C@H](O)C[C@]5(C)[C@@H](C6=CC(=O)OC6)CC[C@]5(O)[C@@H]4CC[C@]3(O)C2)C(O)C(O)C1O", "note": "(stereo not given in full)", "activity change, negative = inhibition": "-14.6% (inactive)"}
{"smiles": "CN1CC[C@@]23CCCC[C@@H]2[C@@H]1Cc1ccc(O)cc13", "activity change, negative = inhibition": "-9.26% (inactive)"}
